Structures are written as SMILES. Activity calls are given as the source filed them.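 How the source made its calls: active means inhibition above the hit cutoff set in the earlier primary screen (cut at about 27% in these data); inactive means the rest.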

One may read the inhibition as the relative decrease from the control value, in per cent.

For this test, the target named is Protein phosphatase methylesterase 1 (Homo sapiens) (UniProt Q9Y570). The test is described as follows: human PME-1 methylesterase inhibition confirmation – biochemical, fluorescence polarization, FP-Rh probe, triplicate (AID 2171).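 Further: 0% = enzyme with DMSO and 100% = wells lacking PME-1.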 As to conditions: recombinant PME-1, FP-Rh probe fluorescence polarization; at 5.9 µM; stronger effect = higher value.
Sequence of Protein phosphatase methylesterase 1 (Homo sapiens) (Q9Y570 whole entry, looked up): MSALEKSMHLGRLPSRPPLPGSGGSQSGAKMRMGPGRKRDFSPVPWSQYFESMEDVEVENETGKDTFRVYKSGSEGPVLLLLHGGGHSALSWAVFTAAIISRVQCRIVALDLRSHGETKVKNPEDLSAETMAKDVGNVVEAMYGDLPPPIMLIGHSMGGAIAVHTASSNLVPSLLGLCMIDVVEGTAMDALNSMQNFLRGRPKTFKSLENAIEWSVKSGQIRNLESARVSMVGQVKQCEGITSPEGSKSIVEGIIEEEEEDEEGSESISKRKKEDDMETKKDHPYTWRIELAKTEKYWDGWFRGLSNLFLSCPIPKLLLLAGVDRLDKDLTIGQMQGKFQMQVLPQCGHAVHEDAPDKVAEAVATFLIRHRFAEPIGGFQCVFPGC
Consider `CC1=CC(C)(C)N2C(=O)C(=Nc3ccc(O)cc3)c3cccc1c32`, for which the inhibition is 4.13% (inactive). In the case of `COc1ccc(NC(=O)Nc2cccc([N+](=O)[O-])c2)cc1Cl` it was 2.05% (inactive); in that of `O=C1C(CSCc2ccccc2)NC(=S)N1c1ccccc1` (stereo not given), 5.6% (inactive).

As to `CCc1ccc(OC)c(S(=O)(=O)Nc2ccc(Cc3ccncc3)cc2)c1`, the inhibition was 31.8% (active). In the case of `CC1(OC(=O)c2cnc3ccccc3n2)C(=O)C=C2C=C(C3CC3)OC=C2C1=O` (stereo not given) it was 23.9% (inactive); in that of `O=c1[nH][nH]c2cc(=O)n(-c3cccc(C(F)(F)F)c3)nc12`, 28.5% (active); in that of `O=C1c2ccccc2-c2onc3ccc(NCCCn4ccnc4)c1c23`, 163% (active). In the case of `CCCCN(C)CCCNC(=O)c1cn(CC)c2ccc(S(=O)(=O)N3CCc4ccccc4C3)cc2c1=O` it was 53.6% (active). On to `COc1ccc(N=C2NC(=O)S/C2=C\c2ccc(N(C)C)cc2)cc1`, for which the inhibition was 37.2% (active). `CCOc1cc(N(CC)CC)ccc1/C=C(/C#N)c1nc2ccccc2[nH]1`: the inhibition is 8.91% (inactive). Next, `CC(C)Nc1nnc(SCC(=O)Nc2ccc3c(c2)C(=O)c2ccccc2C3=O)s1`: 36.4% (active). Next, `Nc1n[nH]c(C2CC2)c1N=Nc1ccc(Cl)c(Cl)c1`: 20.6% (inactive); `N#CC/C(N)=N/Nc1nc2ccccc2nc1Cc1ccccc1`: -1.36% (inactive); `Cc1ccc(NC(=O)COc2cccc(/C=C3\SC(=S)N(CCC(=O)O)C3=O)c2)cc1Cl`: 26% (inactive).

As for `Cc1ccccc1NC1=C/C(=N\S(=O)(=O)c2ccc(C(=O)O)cc2)c2ccccc2C1=O`, the inhibition is 40% (active).

Source of the values: PubChem BioAssay.
